AID504770: growth inhibition of E. coli YBA685, primary screen, V. cholerae RctB inhibitors. E. coli YBA685 rctB-dependent plasmid, OD600 growth, 3 h; stronger effect = lower value. z-score (no concentration beside the values). actives 0.27% (n = 130,000). AID 504770, 2011; in the data active = z-score below about -2, passing the limit was not always enough
Mtb MbtI inh: MbtI salicylate synthase inhibitors, primary screen, biochemical, fluorescence intensity. inhibition, % (test concentration not listed). purified MbtI enzyme, fluorescence intensity read-out. P9WFX0. actives 0.89% (n = 100,000); in the data active = inhibition mostly above about 56%, no sharp cut-off; inactive = mostly below about 77%
Target sequence (P9WFX0 whole entry, looked up): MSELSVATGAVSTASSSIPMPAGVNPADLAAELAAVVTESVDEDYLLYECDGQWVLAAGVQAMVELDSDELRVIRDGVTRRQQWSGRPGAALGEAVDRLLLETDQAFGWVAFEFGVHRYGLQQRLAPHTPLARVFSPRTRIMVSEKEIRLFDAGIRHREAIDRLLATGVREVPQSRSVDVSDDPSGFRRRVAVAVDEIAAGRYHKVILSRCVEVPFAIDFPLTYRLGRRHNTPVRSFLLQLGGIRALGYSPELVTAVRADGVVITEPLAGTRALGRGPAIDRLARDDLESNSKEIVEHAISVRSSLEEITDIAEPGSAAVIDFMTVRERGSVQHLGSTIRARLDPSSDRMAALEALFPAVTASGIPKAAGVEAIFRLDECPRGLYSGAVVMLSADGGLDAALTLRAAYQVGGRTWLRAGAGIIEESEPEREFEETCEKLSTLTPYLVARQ
Polio RdRp inh: poliovirus RdRp elongation inhibitors, primary screen, biochemical, fluorescence polarization, total intensity; Genome polyprotein (Poliovirus type 1 (strain Mahoney)), P03300; poliovirus polymerase elongation; stronger effect = lower value; % elongation, % (compound at 16.7 µg/mL); actives 0.66% (n = 150,000); in the data active = % elongation below about 90%
MenB inh: M. tuberculosis MenB inhibitors, primary screen, biochemical, absorbance; 1,4-dihydroxy-2-naphthoyl-CoA synthase (Mycobacterium tuberculosis (strain ATCC 25618 / …; AID 540299, 2011; actives 0.43% (n = 100,000); inhibition, % (test concentration not listed); MenB enzyme assay, absorbance read-out; in the data active = inhibition above about 21%, passing the limit was not always enough
* hit, by the source's call; i = inactive; nt = no result given; ! = a repeat was not active. Compounds with a hit are over-represented: about 1.4% of the library has one in this group of screens.

SMILES	AID504770	Mtb MbtI inh	Polio RdRp inh	MenB inh
CCOC(=O)c1sc(N)c(C(=O)OCC)c1C	0.5	nt	79.0*	-4.9
COc1ccccc1-n1nnc(C(=O)N2CCCC2)c1N	1.35	-0.5	102.0	31.4*
Cc1nc(CSc2nnc(Cc3cccc4ccccc34)n2N)cs1	-3.75	56.8*	100.0	-28.3
CC1=NN(C(=O)c2cccnc2)C(C)(O)C1 (configuration not stated)	-0.8	4.5	102.0	-6.7
CN(C)c1ccc(C(=C2C=CC(=[N+](C)C)C=C2)c2ccc(N(C)C)cc2)cc1	5.65	9.2	98.0	5.9
COc1ccccc1N1CCN(C(=O)c2nc(-c3ccc(C)cc3)n3c2CCCCC3)CC1	nt	nt	109.0	nt
O=C(CCS(=O)(=O)c1ccccc1)N(Cc1cccnc1)c1nc2ccc(F)cc2s1	nt	nt	100.0	nt
COc1ccc(N=C2C(=O)Nc3ccc(Br)cc32)cc1	-0.95	0.4	98.0	-2.6
COc1cccc(C2C(C#N)=C(N)Oc3[nH]c(=O)[nH]c(=O)c32)c1 (configuration not stated)	0.55	nt	104.0	-1.6
CCS(=O)(=O)N1CCCC(C(=O)NC2CC2)C1 (configuration not stated)	-1.6	-6.4	101.0	-0.4
O=C(O)CCC(=O)N1N=C(c2ccccc2)CC1c1ccc2nccnc2c1 (configuration not stated)	-0.6	15.0	99.0	49.9*
CCOc1ccc2ncc(C(=O)c3ccc(OC)cc3)c(N3CCN(C)CC3)c2c1	-0.6	3.0	105.0	-33.9
COc1ccccc1N1CCN(C(=O)Nc2cn(CC(C)C)c(=O)c3ccccc23)CC1	nt	nt	104.0	nt
COc1cccc(C2=C(C(C)=O)Sc3nncn3N2C(C)=O)c1	nt	nt	87.0*	nt
c1ccc(-c2ccc(-c3ccccn3)nc2)nc1	-2.35*	nt	nt	nt
O=c1c(=NNc2nn[nH]n2)c(=O)c2ccccc12	-1.45	16.4	-20.0*	-474.0
COc1ccc2nc(NC(=O)C3CCCN(S(=O)(=O)c4ccc5c(c4)oc(=O)n5C)C3)sc2c1 (configuration not stated)	0.8	0.7	101.0	-29.1
COC(=O)/C=c1\sc2n(c1=O)CN(CCCN1CCOCC1)CN=2	-1.3	0.9	105.0	1.5
COc1ccc(CNC(=O)Nc2cn(CC(C)C)c(=O)c3ccccc23)c(OC)c1	nt	nt	-10.0*	nt
COc1ccc(CCN2CC(=O)N3CCCC(C4=CC(=O)C=CC4=O)=C3C2=O)cc1OC	-0.4	98.8*	95.0	-13.2
Cc1nn(C)c2c1S(=O)(=O)N=C(SCc1c(F)cccc1Cl)S2	1.55	84.0*	88.0*	-6.9
N#CC1=C2SCN(C3CCCCC3)CN2C(=O)CC1c1ccccc1 (configuration not stated)	0.5	72.8*	101.0	-12.8
N#CC1=C2SCN(C3CCCCC3)CN2C(=O)CC1c1ccc(Br)cc1 (configuration not stated)	nt	nt	95.0	nt
Nn1c(Cc2ccccc2)n[nH]c1=S	-0.2	98.9*	99.0	-63.9
CCOC(=O)c1oc2cc(O)cc(O)c2c(=O)c1-c1ccc(OC)c(OC)c1	0.6	5.7	100.0	-16.0
SMILES	AID504770	Mtb MbtI inh	Polio RdRp inh	MenB inh
O=c1n(CN2CCOCC2)c2ccccc2n1CN1CCOCC1	-0.5	nt	108.0	-3.3
CCCCN1CN(CCCN2CCCCC2)Cn2c1nc1ccccc12	-0.7	-6.8	100.0	3.2
N#Cc1ccc(CO/N=C(\N)c2ccccc2)cc1	0.2	-1.1	105.0	0.7
O=C1c2ccccc2C(=O)N1Cc1ccco1	0.25	0.7	103.0	-6.8
Cc1cnc(=O)[nH]c1SCC(=O)OCc1ccccc1	-0.6	7.8	104.0	-16.6
O=C(Oc1cccc2cccnc12)c1cccc(F)c1	-1.45	-2.8	nt	nt
CC12CCCC(C(=O)NN)(CCC1)C2	-0.25	-12.2	104.0	-24.0
Cc1sc2ncnc(SC3CCCCN(C(=O)c4ccccc4)C3=O)c2c1C (configuration not stated)	0.2	nt	nt	nt
Nc1nnnn1/N=C1/C(=O)Nc2ccc(Br)cc21	0.15	nt	72.0*	-60.4
CCOC(=O)c1sc(N2N=C(C)CC2=O)nc1C	-0.45	6.2	103.0	-70.2
O=c1c(=NNc2ccccc2)c(=O)c2ccccc12	1.1	16.2	98.0	-347.5
COc1ccc2c(c1)C(C(C#N)C#N)C(C#N)=C(N)O2 (configuration not stated)	-2.4*	nt	nt	nt
CCCCc1nc2ccccc2n1CC(=O)Nc1sc2c(c1C(N)=O)CCCC2	0.35	62.1	101.0	-8.0
CC(=O)C1=C(c2ccc(Cl)c(Cl)c2)N(C(C)=O)n2c(C)nnc2S1	nt	nt	89.0	nt
CC(C)(C)c1nnc2sc(SCC(=O)Nc3ccc(Br)cc3)nn2c1=O	-1.85	nt	nt	nt
CC1=C(/C=C/C(C)=C/C=C/C(C)=C/C(=O)Nc2ccc(O)cc2)C(C)(C)CCC1	nt	-18.4	101.0	8.2
Cc1ccccc1CN1CCN(CCOCCO)CC1	0.05	-2.5	100.0	5.4
CC(C)C(=O)Nc1cccc(-c2nc3ccccc3c(=O)o2)c1	-3.5*	5.1	101.0	-15.2
CCn1cc(C(=O)O)c(=O)c2cc(F)c(N3CCN(C(C)=O)CC3)cc21	-3.05*	107.2	109.0	-10.5
O=C(O)C1CSC2c3ccccc3C(=O)N12 (configuration not stated)	0.05	-4.5	101.0	38.7*
CNc1nnc(Sc2nnc(NC)s2)s1	-1	90.4*	91.0	-16.3
CS(=O)(=O)c1nc2ccccc2s1	0.35	nt	89.0*	6.9
COC(=O)c1sc(NC(=O)c2ccccc2)c(C(=O)OC)c1C	-0.85	nt	68.0*	-28.4
CCOC(=O)c1c(NC(=O)c2cc(-c3cccc(OC)c3)on2)sc(C)c1C	-0.9	46.3	102.0	-8.5
CC(C)(C)N(N)C(=S)NCc1ccc(F)cc1	-0.85	90.0*	86.0*	-23.2
SMILES	AID504770	Mtb MbtI inh	Polio RdRp inh	MenB inh
Cc1c(Cl)cn2c(=O)cc(CN3CCN(c4ccccc4O)CC3)nc2c1Cl	0.5	-3.3	103.0	-14.3
O=C(CCn1c(=O)sc2ccccc21)n1c(=O)sc2ccccc21	1.8	nt	75.0*	-20.1
CC1(C)CC(=O)C2=C(C1)N(Cc1ccccc1)C(N)=C(C#N)C21CCOCC1	-1.5	nt	107.0	-24.7
COC(=O)CSc1nc(C)cc(N2CCOCC2)n1	-0.8	4.5	104.0	-42.2
Cc1ccccc1NC(=O)/C=C\C(N)=O	0.65	99.5*	104.0	-7.5
CC1=C(C)C(=O)C(NCc2ccco2)=CC1=O	-1.05	7.5	74.0*	-120.0
N#Cc1c(SCCCOc2ccccc2)sc2c(=O)[nH]c(=O)[nH]c12	-0.85	nt	103.0	21.3*
Oc1c(/C=N/n2cnnc2)sc2ccccc12	-0.15	70.7*	100.0	i
CCC(CC)NC(=O)CSc1nnc(-c2ccc(C)cc2)n1N	-0.5	92.2	78.0*	-39.3
C=CCN1C(=O)/C(=C\c2ccc(O)c(Br)c2)C(=O)NC1=S	-0.25	13.9	100.0	-47.7
O=C1C=CC(=O)N1c1cc(C(F)(F)F)ccc1Cl	1.25	98.2*	101.0	nt
O=c1[nH]nc(SCc2cccc3ccccc23)c(=O)[nH]1	2.8	51.2*	100.0	-18.8
CCn1cc(C(=O)O)c(=O)c2cc(F)c(N3CCNCC3)nc21	-3.55*	-31.4	104.0	6.1
